About 83,000 compounds went through this panel and 20% of them were active in at least one assay; those are over-represented in the sample as a whole.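 Compound tested at a single concentration for 48 hours in 96-well plates; a percent growth value below 10 was scored as active.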 Calls of active or inactive are those of the source.
system: HL-60(TB) leukemia; assay: NCI-60 one-dose screen, 48 h (100 = growth as untreated, 0 = no growth, -100 = all killed); conditions: 10 µM unless noted

SMILES	growth
Cn1ccnc1C(=O)/C=C/c1ccc(CNC(=O)c2c(F)c(F)c(F)c(F)c2F)cc1	20% (inactive)
Cc1cc(O)c2c(c1)C(=O)C(c1c(C)cc3c(c1O)C(=O)C=CC3=O)=CC2=O	55% (inactive)
Cc1ccc2c(n1)C(=O)C(Cl)=C(Nc1ccc(C(=O)OC(C)(C)C)cc1)C2=O	4.87% [9.25 µM] (active)
C/C(=N/Nc1nc(N/N=C(/C)c2ccc([N+](=O)[O-])cc2)nc(N2CCOCC2)n1)c1ccc([N+](=O)[O-])cc1	92.6% (inactive)
O=C1c2cc(Br)ccc2-n2c1nc1cc(Br)ccc1c2=O	80% (inactive)
N#C/C(=C\c1ccc2ccccc2c1)C(=O)Nc1sc2c(c1C#N)CCC2	103% (inactive)
CN(C)CCNC(=O)c1ccc(-c2nc3ccc4[nH]ncc4c3c3c2CCC3)cc1	-18.8% (active)
C=CCn1c(SCC(=O)Nc2ccc(C(=O)/C=C/c3ccc(C)cc3)cc2)nnc1-c1c[nH]c2ccccc12	98.4% (inactive)
CCCCCc1ccc(S(=O)(=O)Nc2cc(-c3csc(NC(=O)CN4CCN(CCO)CC4)n3)ccc2OC)cc1	-40.5% (active)
Cc1csc(/N=C(N)/N=C(\N)c2cccs2)n1	111% (inactive)
COc1ccc(/C=N/NC(=O)c2c(N)nn(C)c2Nc2ccccc2)cc1	15.5% (inactive)
Cc1ccc(NC(=O)c2cccc(CN3CCN(C)CC3)c2)cc1Oc1ccc(-c2[nH]nc3ncnc(N)c23)cc1	46.8% (inactive)
CNC(=O)c1cc(-c2ccc(NC(=O)Nc3ccc(N4CCOCC4)c(C(F)(F)F)c3)cc2)nc2cccnc12	25.2% (inactive)
COC(=O)C(Cc1ccccc1)Nc1nc(NC(Cc2ccccc2)C(=O)OC)nc(N2CCOCC2)n1 (centres undefined)	103% (inactive)
O=C1[C@H]2Cc3c([nH]c4ccccc34)[C@@H](c3c(Cl)cccc3Cl)N2C(=O)CN1C1CCN(CC2CCCCC2)CC1	35.4% (inactive)
CCNC(=O)Oc1ccc(/C(=C(/C)c2ccccc2)c2ccc(OCCN3CCCCCC3)cc2)cc1	-19.2% (active)
C#Cc1nc(/C=C/C(=O)NO)cs1	-58.7% (active)
COc1cccc(/C=C(/C)c2ccc3cccc(OC)c3[o+]2)c1O	99.7% (inactive)
O=C(O)c1ccc(-n2cc(CNc3cc(F)c(F)c(F)c3)c(-c3cccc(F)c3)n2)cc1	108% (inactive)
O=C(N/N=C/c1cc2ccccc2nc1Cl)c1cc(-c2nc3ccccc3[nH]2)nc2ccccc12	92% (inactive)

SMILES	growth
CCOC(=O)c1c(Nc2ccccc2)nn2c(-c3ccc(Cl)cc3)ccnc12	86.7% (inactive)
CCN1CCN(S(=O)(=O)c2oc(-c3ccc(Cl)cc3)nc2C#N)CC1	7.25% (active)
O=C(Nc1cccc(Cl)c1)Nc1nc2ccc([N+](=O)[O-])cc2o1	0.103% (active)
CCOC(=O)c1c(NC(=O)c2ccccc2C(F)(F)F)sc2c1CCC(=O)C2	33.4% (inactive)
O=C(Nc1nc2ccc(O)cc2s1)c1cccc(C(F)(F)F)c1	18.3% (inactive)
NC(=O)c1cccc(-n2ccc3cc(NC(=O)Nc4ccc(N5CCOCC5)c(C(F)(F)F)c4)ccc32)n1	-52.2% (active)
N#C/C(=N\Nc1ccc(F)cc1)C(=O)Nc1cc(-c2ccccc2)nn1-c1ccccc1	3.54% (active)
C/C(=N\NC(N)=O)c1c(O)sc(=O)[nH]c1=O	96.2% (inactive)
Nc1ccc(-c2nnc(SCc3ccc(O)c4ncccc34)o2)cc1	-5.84% (active)
NS(=O)(=O)c1ccc(Nc2nc(SCC(=O)c3ccc(Cl)cc3)nc3ccccc23)cc1	103% (inactive)
CCOC(=O)C1=NNC(c2ccc(Cl)cc2)C1C(=O)N1C(=S)NC(=O)C1CC(C)C (centres undefined)	106% (inactive)
Fc1cccc(Cl)c1/C=N/Nc1nc(N/N=C/c2c(F)cccc2Cl)nc(N2CCCCC2)n1	1.27% (active)
Cc1ccc2c(n1)C(=O)C(Cl)=C(Nc1cccc(C(=O)OC(C)(C)C)c1)C2=O	16.7% (inactive)
Cc1cc(-c2ccc(Cl)cc2)n(Cc2nnc(SCC(=O)Nc3ccc(S(N)(=O)=O)cc3)n2-c2ccc([N+](=O)[O-])cc2)n1	76.8% (inactive)
CC1OC(O[C@@H]2[C@H](O)C(CO)OC(O[C@H]3COC(O[C@H]4CC[C@]5(C)[C@H]6CC[C@]78OC[C@@]9(CC[C@](C)(C=O)C[C@H]97)C(=O)C[C@@]8(C)[C@]6(C)CC[C@H]5C4(C)C)[C@@H](O)[C@@H]3O)[C@H]2OC2OC[C@@H](O)[C@@H](O)[C@@H]2O)[C@@H](O)[C@@H](O)[C@H]1O (some centres undefined)	101% (inactive)
Oc1ccc(CSc2nnc(-c3ccc(Br)cc3)o2)c2cccnc12	23% (inactive)
COc1ccc2[nH]cc(-c3nn4cc(-c5ccncc5)nc4s3)c2c1	54.9% (inactive)
CC(C)(C)Nc1nc2c(OCCc3ccccc3)cccn2c1-c1cccc(F)c1	-30.2% (active)
COc1ccc(N2CCN(C(=O)CSc3ccc(-c4nc5cc(C)c(C)cc5[nH]4)cn3)CC2)cc1	29.4% (inactive)
